In PubChem BioAssay (Tox21):
Values joined by “and” are separate entries in the source; they are usually repeats but may differ in a detail not shown here. Equal entries are not always repeated. Results filed as inconclusive are left out. Active and inactive are the calls of the source. Calls come from the whole dose curve.

Test: qHTS assay to identify small molecule agonists of the progesterone receptor (PR) signaling pathway - cell viability counter screen (AID 1346799); note: nearly all actives have a fitted effect of over 45% in size
Details: PR-UAS-bla HEK293T viability, CellTiter-Glo luminescence, 16 h; series mostly up to 92.4 µM; activity change, negative = cytotoxicity: at the top concentration
Excerpt: National Center for Advancing Translational Sciences [NCATS]
NIH Chemical Genomics Center [NCGC]
U.S. Environmental Protection Agency [EPA]
National Institutes of Environmental Health Sciences [NIEHS]
National Toxicology Program [NTP]
U.S. Food and Drug Administration [FDA]
Progesterone receptor (PR), a nuclear hormone receptor, plays an important role in development, metabolic homeostasis and reproduction. It is activated by the steroid hormone progesterone. Endocrine disrupting chemicals (EDCs) and their interactions with steroid hormone receptors like PR causes disruption of normal endocrine function. To identify the compounds that stimulate PR signaling, a PR-UAS-bla GripTite cell line i.e. PR-UAS-bla HEK293T (Invitrogen, Carlsbad, CA, USA) containing a beta-lactamase reporter gene under the control of an UAS response element was used to screen Tox21 10K compound library. The cytotoxicity of the Tox21 compound library against the PR-bla cell line was tested in parallel by measuring the cell viability using CellTiter-Glo assay in the same wells.
Tox21 Assay Protocol Summary:
PR-UAS-bla HEK293T cells were dispensed at 3,000 cells/5 uL of assay medium containing 2% charcoal stripped FBS per well into black wall/clear-bottom 1536-well plates using a Multidrop Combi (ThermoFisher Scientific, Waltham, MA) dispenser. After the assay plates were incubated at a 37C and 5% CO2 for 6 hr, 23 nL of compounds dissolved in DMSO, positive controls or DMSO only was transferred to the assay plate by a Pintool station (Kalypsys, San Diego, CA). The plates were incubated at 37C and 5% CO2 for 16 hr. Then 1 uL of LiveBLAzer B/G FRET substrate was added using a Flying Reagent Dispenser (FRD, Aurora Discovery, San Diego, CA), the plates were incubated at room temperature for 2 hours, and fluorescence intensity was measured by an Envision plate reader (PerkinElmer, Shelton, CT). For cell viability readout that measures cytotoxicity, 4 uL/well of CellTiter-Glo reagent was added into the assay plates using a FRD. After 30 min incubation at room temperature, the luminescence intensity in the plates was measured using a ViewLux (PerkinElmer) plate reader.
% is set by controls: 0 for no effect and ±100 for the full control effect; potency is the fitted concentration of half-maximal effect.

SMILES | activity change, negative = cytotoxicity | Potency
CC(C)CCCCCOC(=O)CCS | 3.53% (inactive) | 
O=C(O)c1cccc(C(F)(F)F)c1 | -0.711% (inactive) | 
O=C(O)c1cc(=O)c2ccccc2o1 | -3.49% [at 42.5 µM] (inactive) | 
CCCCCCCCCCCCCCCC[N+](C)(C)CC |  | 68.8 µM (active)
[Cu+] | -10.5% (inactive) | 
Cc1c(C)c([N+](=O)[O-])c(C(C)(C)C)c([N+](=O)[O-])c1C | -16.2% (inactive) | 
OCCN1CCN(CCCN2c3ccccc3Sc3ccc(C(F)(F)F)cc32)CC1 |  | 10.6 µM (active)
Cc1cc(C)c(/C=C2\C(=O)Nc3ccccc32)[nH]1 | 7% [at 42.5 µM] (inactive) | 
CNC(=O)c1ccccc1Sc1ccc2c(/C=C/c3ccccn3)n[nH]c2c1 |  | 33.5 µM (active)
Clc1ccnc(Cl)n1 | -22.3% (inactive) | 
O=C1OC2(c3ccc(O)cc3Oc3cc(O)ccc32)c2ccc(N=C=S)cc21 | 0% (inactive) | 
COc1cc(C)ccc1O | -4.6% (inactive) | 
CC(C)(C)CC(C)(C)c1ccc(Nc2ccc(C(C)(C)CC(C)(C)C)cc2)cc1 | 8.24% [at 8.39 µM] (inactive) | 
CCC(=O)C(=O)CC | -8.19% (inactive) | 
CCO[C@@H]1O[C@H](C(COCc2ccccc2)OCc2ccccc2)[C@H](OCc2ccccc2)[C@H]1O (stereo not given in full) | -22.8% [at 42.5 µM] (inactive) | 
CC[C@H](C)COC(=O)/C=C/c1ccc(N=Cc2ccc(OC)cc2)cc1 | 0% (inactive) | 
O=[N+]([O-])c1cccc(C(F)(F)F)c1 | -5.26% (inactive) | 
CCCCCC(C)OC(=O)COc1ccc(Cl)c2cccnc12 (stereo not given) | -13.9% (inactive) | 
CCCCCCCCCCCC(=O)OCC(C)OC(=O)CCCCC(=O)O (stereo not given) | -21.5% [at 42.5 µM] (inactive) | 
CC(C)(C)C1CCC(=O)CC1 | -27.6% (inactive) | 

SMILES | activity change, negative = cytotoxicity | Potency
O=C(/C=C/c1ccc(O)c(O)c1)O[C@@H](C(=O)O)[C@@H](OC(=O)/C=C/c1ccc(O)c(O)c1)C(=O)O | 8.17% (inactive) | 
CC(N=C(NC#N)Nc1ccncc1)C(C)(C)C (stereo not given) | 4.93% [at 42.5 µM] (inactive) | 
S=c1nccc[nH]1 | -0.198% (inactive) | 
CCCCCCCC | -2.32% (inactive) | 
O=C1c2ccccc2C(=O)N1SC1CCCCC1 |  | inactive
CN(C)c1ccc(C(=C2C=CC(=[N+](C)C)C=C2)c2ccc(N(C)C)cc2)cc1 |  | 27.2 µM (active) and 21.1 µM (active)
CCCCC(CC)COC(=O)CCCCC(=O)OCc1ccccc1 (stereo not given) | -2.27% (inactive) | 
O=C(O)c1cc(-c2ccc(F)cc2F)ccc1O | -20.1% [at 42.5 µM] (inactive) | 
Cc1cc(C(C)(C)C)c(O)c(C)c1Cn1c(=O)n(Cc2c(C)cc(C(C)(C)C)c(O)c2C)c(=O)n(Cc2c(C)cc(C(C)(C)C)c(O)c2C)c1=O | -12.8% (inactive) | 
CC(CCc1ccccc1)NCC(O)c1ccc(O)c(C(N)=O)c1 (stereo not given) | 4.31% (inactive) | 
Cc1ccc(C(=O)O)cc1 | -16.5% (inactive) | 
c1ccsc1 | -5.41% (inactive) | 
OCC(F)(F)F | -3.27% (inactive) | 
O=C(O)c1ccc2cc(C(=O)O)ccc2c1 | -0.243% (inactive) | 
CC(C)(C)c1ccc(C(O)CCCN2CCC(C(O)(c3ccccc3)c3ccccc3)CC2)cc1 (stereo not given) | -10.6% [at 42.5 µM] (inactive) | 
COc1ccc2cc1Oc1ccc(cc1)C[C@H]1c3c(cc4c(c3Oc3cc5c(cc3OC)CCN(C)[C@@H]5C2)OCO4)CCN1C | 0.107% [at 42.5 µM] (inactive) | 
O=C(O)c1cc(O)c2ccccc2c1O | 14.2% (inactive) | 
CCn1c2ccccc2c2cc([N+](=O)[O-])ccc21 | -10.5% (inactive) | 
CCc1cccc(CC)c1NC(=O)CN(CC(=O)O)CC(=O)O | 6.38% [at 42.5 µM] (inactive) | 
CC(C)Cn1cnc2c(N)nc3ccccc3c21 | 13.4% [at 19 µM] (inactive) | 
